According to ChEMBL document CHEMBL4513139, “CO-ADD screening of University of Strathclyde (UK) compounds”:
Results with a measured potency or affinity are listed apart.

tested on: Staphylococcus aureus; settings: Concentration 32 ug.mL-1; ASSAY_TEST Inhibition of Bacterial Growth; detection method Absorption (OD600); MEDIA CAMHB; plate type 384well; NBS; CORNING #3640; time 18 hr

Compared with `CC(C)CCn1cc(NC(=O)c2cc(NC(=O)c3cc(NC(=N)c4ccccc4)cn3C)cn2C)cc1C(=O)NCCCN(C)C.O=C(O)C(F)(F)F.O=C(O)C(F)(F)F`, `COc1cccc(C(=N)Nc2cc(C(=O)Nc3cc(C(=O)Nc4cn(CCCN(C)C)cn4)n(C)c3)n(C)c2)c1.O=C(O)C(F)(F)F.O=C(O)C(F)(F)F` is lower in Inhibition: 22.24% for the first, 18.77% for the second.

First: Cn1cc(NC(=O)c2cc(NC(=O)c3sc(N)nc3C(F)(F)F)cn2C)cc1C(=O)NCCC(=N)N.O=C(O)C(F)(F)F
Second: Cn1cc(NC(=O)c2cc(NC(=O)c3sc(N)nc3C(F)(F)F)cn2C)cc1C(=O)NCCN1CCOCC1.O=C(O)C(F)(F)F
The Inhibition of the first is lower: -17.29% for the first, 12.04% for the second.

Compared with `Cc1ncc(CO)c(N)n1`, `Cc1ncc(Cn2cc(CO)nn2)c(N)n1` is higher in Inhibition: 1.81% for the first, 15.8% for the second.

Compared with `CC(=N)Nc1cc(C(=O)Nc2cc(C(=O)Nc3cc(C(=O)NCCN4CCOCC4)n(C)c3)n(C)c2)n(C)c1.O=C(O)C(F)(F)F.O=C(O)C(F)(F)F`, `COC(=O)c1ccc(C(=O)Nc2cc(C(=O)Nc3cc(C(=O)NCCN4CCOCC4)n(C)c3)n(C)c2)cc1.O=C(O)C(F)(F)F` is lower in Inhibition: 23.57% for the first, 12.57% for the second.

Compared with `CC(C)CCc1sc(NC(=O)c2cc(NC(=O)c3cc(NC(=O)CCC(=O)O)cn3C)cn2C)nc1C(=O)NCCCN(C)C.O=C(O)C(F)(F)F`, `CN(C)CCCNC(=O)c1cc(NC(=O)c2cc(NC(=O)CCC(=O)O)cn2C)cn1C.O=C(O)C(F)(F)F` is higher in Inhibition: 3.82% for the first, 5.68% for the second.

Going from `Cc1ncc(Cn2cc(CC(N)C(=O)O)nn2)c(N)n1.Cl` (stereo not given) to `Cc1ncc(Cn2cc(CCO)nn2)c(N)n1`, the Inhibition rises from -6.04% to 21.55%.

First: CCOC(=O)c1cc(NC(=O)c2cc(NC(=O)c3nc(N)sc3C(C)C)cn2C)cn1C
Second: CCOC(=O)c1cc(NC(=O)c2cc(NC(=O)c3sc(N)nc3C(F)(F)F)cn2C)cn1C
The Inhibition of the first is higher: 29.56% for the first, 23.52% for the second.

Going from `CC(C)CCc1sc(NC(=O)c2cc(NC(=O)c3ccc(/C=C/c4cc5ccccc5nc4Cl)cc3)cn2C)nc1C(=O)NCCN1CCOCC1.O=C(O)C(F)(F)F` to `CC(C)CCc1sc(NC(=O)c2cc(NC(=O)c3ccc(/C=C/c4cc5ccccc5nc4On4nnc5ccccc54)cc3)cn2C)nc1C(=O)NCCN1CCOCC1.O=C(O)C(F)(F)F`, the Inhibition falls from 1.02% to -16.43%.

First: Cc1ncc(CNc2cccc(F)c2)c(N)n1
Second: Cc1ncc(CNc2ccc(F)cc2)c(N)n1
The Inhibition of the first is lower: 13.69% for the first, 25.09% for the second.

Compared with `Cc1ncc(CNc2ccc(C(C)(C)C)cc2)c(N)n1`, `Cc1ncc(Cn2cc(CCCO)nn2)c(N)n1` is higher in Inhibition: -2.14% for the first, 13.2% for the second.

First: CC(=O)N(C(C)=O)c1cc(C(=O)Nc2cc(C(=O)NCCC(=N)N)n(C)c2)n(C)c1.O=C(O)C(F)(F)F
Second: COC(=O)c1ccc(C(=O)Nc2cc(C(=O)Nc3cc(C(=O)NCCC(=N)N)n(C)c3)n(C)c2)cc1.O=C(O)C(F)(F)F
The Inhibition of the first is higher: 98.15% for the first, 12.34% for the second.

Going from `CN(C)CCCNC(=O)c1cc(NC(=O)c2cc(NC(=O)c3ccc(C(=O)O)cc3)cn2C)cn1C.O=C(O)C(F)(F)F` to `COC(=O)c1ccc(C(=O)Nc2cc(C(=O)Nc3cc(C(=O)NCCCN(C)C)n(C)c3)n(C)c2)cc1.O=C(O)C(F)(F)F`, the Inhibition falls from 10.82% to -1.58%.

Going from `COc1ccc(/C=C(/C(=O)Nc2cc(C(=O)Nc3cc(C(=O)NCCCN(C)C)n(C)c3)n(C)c2)c2ccc(OC)cc2)cc1.O=C(O)C(F)(F)F` to `COc1cccc(/C=C/c2ccc(C(=O)Nc3cc(C(=O)Nc4cc(C(=O)NCCN(C)C)n(C)c4)n(C)c3)cc2)c1.O=C(O)C(F)(F)F`, the Inhibition rises from 49.85% to 98.95%.

First: CC(C)c1sc(N)nc1C(=O)Nc1cc(C(=O)NCCN2CCOCC2)n(C)c1.O=C(O)C(F)(F)F
Second: Cn1cc(NC(=O)c2cc(NC(=O)c3ccc(/C=C/c4cccc(F)c4)cc3)cn2C)cc1C(=O)NCCN1CCOCC1.O=C(O)C(F)(F)F
The Inhibition of the first is lower: 4.82% for the first, 33.99% for the second.

First: COCCOC1CCN(C(=O)c2cc(NC(=O)c3cc(NC(=O)c4ccc(/C=C/c5cnc6ccccc6c5)cc4)cn3C)cn2C)CC1
Second: Cc1ncc(Cn2cc(CCC(=O)O)nn2)c(N)n1.O=C(O)C(F)(F)F
The Inhibition of the first is lower: 5.5% for the first, 15.37% for the second.

tested on: Escherichia coli; settings: Concentration 32 ug.mL-1; ASSAY_TEST Inhibition of Bacterial Growth; detection method Absorption (OD600); MEDIA CAMHB; plate type 384well; NBS; CORNING #3640; time 18 hr

First: CC(C)CCn1cc(NC(=O)c2cc(NC(=O)c3cc(NC(=N)c4ccccc4)cn3C)cn2C)cc1C(=O)NCCCN(C)C.O=C(O)C(F)(F)F.O=C(O)C(F)(F)F
Second: COc1cccc(C(=N)Nc2cc(C(=O)Nc3cc(C(=O)Nc4cn(CCCN(C)C)cn4)n(C)c3)n(C)c2)c1.O=C(O)C(F)(F)F.O=C(O)C(F)(F)F
The Inhibition of the first is lower: -19.15% for the first, -11.88% for the second.

Going from `Cn1cc(NC(=O)c2cc(NC(=O)c3sc(N)nc3C(F)(F)F)cn2C)cc1C(=O)NCCC(=N)N.O=C(O)C(F)(F)F` to `Cn1cc(NC(=O)c2cc(NC(=O)c3sc(N)nc3C(F)(F)F)cn2C)cc1C(=O)NCCN1CCOCC1.O=C(O)C(F)(F)F`, the Inhibition rises from -25.01% to -24.64%.

Compared with `Cc1ncc(CO)c(N)n1`, `Cc1ncc(Cn2cc(CO)nn2)c(N)n1` is higher in Inhibition: -19.21% for the first, -17.13% for the second.

Going from `CC(=N)Nc1cc(C(=O)Nc2cc(C(=O)Nc3cc(C(=O)NCCN4CCOCC4)n(C)c3)n(C)c2)n(C)c1.O=C(O)C(F)(F)F.O=C(O)C(F)(F)F` to `COC(=O)c1ccc(C(=O)Nc2cc(C(=O)Nc3cc(C(=O)NCCN4CCOCC4)n(C)c3)n(C)c2)cc1.O=C(O)C(F)(F)F`, the Inhibition rises from -8.61% to -5.56%.

Going from `CC(C)CCc1sc(NC(=O)c2cc(NC(=O)c3cc(NC(=O)CCC(=O)O)cn3C)cn2C)nc1C(=O)NCCCN(C)C.O=C(O)C(F)(F)F` to `CN(C)CCCNC(=O)c1cc(NC(=O)c2cc(NC(=O)CCC(=O)O)cn2C)cn1C.O=C(O)C(F)(F)F`, the Inhibition rises from -16.63% to -8.32%.

Compared with `Cc1ncc(Cn2cc(CC(N)C(=O)O)nn2)c(N)n1.Cl` (stereo not given), `Cc1ncc(Cn2cc(CCO)nn2)c(N)n1` is higher in Inhibition: -16.87% for the first, -15.62% for the second.

Going from `CCOC(=O)c1cc(NC(=O)c2cc(NC(=O)c3nc(N)sc3C(C)C)cn2C)cn1C` to `CCOC(=O)c1cc(NC(=O)c2cc(NC(=O)c3sc(N)nc3C(F)(F)F)cn2C)cn1C`, the Inhibition falls from -5.15% to -5.76%.

First: CC(C)CCc1sc(NC(=O)c2cc(NC(=O)c3ccc(/C=C/c4cc5ccccc5nc4Cl)cc3)cn2C)nc1C(=O)NCCN1CCOCC1.O=C(O)C(F)(F)F
Second: CC(C)CCc1sc(NC(=O)c2cc(NC(=O)c3ccc(/C=C/c4cc5ccccc5nc4On4nnc5ccccc54)cc3)cn2C)nc1C(=O)NCCN1CCOCC1.O=C(O)C(F)(F)F
The Inhibition of the first is lower: -19.26% for the first, -13.53% for the second.

First: Cc1ncc(CNc2cccc(F)c2)c(N)n1
Second: Cc1ncc(CNc2ccc(F)cc2)c(N)n1
The Inhibition of the first is higher: 3.54% for the first, -15.16% for the second.

Going from `Cc1ncc(CNc2ccc(C(C)(C)C)cc2)c(N)n1` to `Cc1ncc(Cn2cc(CCCO)nn2)c(N)n1`, the Inhibition falls from -7.27% to -17.2%.

First: CC(=O)N(C(C)=O)c1cc(C(=O)Nc2cc(C(=O)NCCC(=N)N)n(C)c2)n(C)c1.O=C(O)C(F)(F)F
Second: COC(=O)c1ccc(C(=O)Nc2cc(C(=O)Nc3cc(C(=O)NCCC(=N)N)n(C)c3)n(C)c2)cc1.O=C(O)C(F)(F)F
The Inhibition of the first is higher: 6.79% for the first, -18.97% for the second.

Compared with `CN(C)CCCNC(=O)c1cc(NC(=O)c2cc(NC(=O)c3ccc(C(=O)O)cc3)cn2C)cn1C.O=C(O)C(F)(F)F`, `COC(=O)c1ccc(C(=O)Nc2cc(C(=O)Nc3cc(C(=O)NCCCN(C)C)n(C)c3)n(C)c2)cc1.O=C(O)C(F)(F)F` is lower in Inhibition: -6.1% for the first, -9.36% for the second.

Going from `COc1ccc(/C=C(/C(=O)Nc2cc(C(=O)Nc3cc(C(=O)NCCCN(C)C)n(C)c3)n(C)c2)c2ccc(OC)cc2)cc1.O=C(O)C(F)(F)F` to `COc1cccc(/C=C/c2ccc(C(=O)Nc3cc(C(=O)Nc4cc(C(=O)NCCN(C)C)n(C)c4)n(C)c3)cc2)c1.O=C(O)C(F)(F)F`, the Inhibition rises from -8.57% to 88.16%.

First: CC(C)c1sc(N)nc1C(=O)Nc1cc(C(=O)NCCN2CCOCC2)n(C)c1.O=C(O)C(F)(F)F
Second: Cn1cc(NC(=O)c2cc(NC(=O)c3ccc(/C=C/c4cccc(F)c4)cc3)cn2C)cc1C(=O)NCCN1CCOCC1.O=C(O)C(F)(F)F
The Inhibition of the first is higher: -3.07% for the first, -7.74% for the second.

First: COCCOC1CCN(C(=O)c2cc(NC(=O)c3cc(NC(=O)c4ccc(/C=C/c5cnc6ccccc6c5)cc4)cn3C)cn2C)CC1
Second: Cc1ncc(Cn2cc(CCC(=O)O)nn2)c(N)n1.O=C(O)C(F)(F)F
The Inhibition of the first is higher: 7.07% for the first, -17.36% for the second.
